# Measured values: PubChem BioAssay (EPA / NIEHS)
# Some structures have more than one record in an assay (separate samples or runs), and their calls can disagree. Activity calls are given as the source filed them. The calls were made as follows: active = hit-call score of the fitted dose curve at least 0.9, where 1 is the maximum; inactive = score below 0.9.
# Assay: APR_HepG2_MitoticArrest_72hr: Apredica 72-hour HepG2 Assay for Mitotic Arrest (AID 2282918)
# Settings: high-content imaging, actives raise or lower the signal
# Protocol: APR_HepG2_72hr is a cell-based, multiplexed-readout assay that uses HepG2, a human liver cell line, with measurements taken at 72 hours after chemical dosing in a 384-well plate.APR_HepG2_MitoticArrest_72hr is one of 10 assay component(s) measured or calculated from the APR_HepG2_72hr assay. It is designed to make measurements of cell phenotype, a form of morphology reporter, as detected with fluorescence intensity signals by HCS Fluorescent Imaging technology.Data from the assay component APR_HepG2_MitoticArrest_72hr was analyzed into 1 assay endpoint. This assay endpoint, APR_HepG2_MitoticArrest_72hr, was analyzed with bidirectional fitting relative to DMSO as the negative control and baseline of activity. Using a type of morphology reporter, measures of protein for gain or loss-of-signal activity can be used to understand the signaling at the pathway-level as they relate to the gene . Furthermore, this assay endpoint can be referred to as a primary readout, because this assay has produced multiple assay endpoints where this one serves a signaling function. To generalize the intended target to other relatable targets, this assay endpoint is annotated to the cell cycle intended target family, where the subfamily is arrest.
# Cells were treated with dimethyl sulfoxide (DMSO) as a solvent control at a final concentration of 0.5% v/v or with compounds in DMSO with a resulting final DMSO concentration of 0.5% v/v. Compound treatment was done at concentrations of 0.39, 0.78, 1.56, 3.12, 6.24, 12.5, 25, 50, 100, and 200 uM in duplicate on each plate. Cells were treated with compounds for 1, 24, or 72 hr. Carbonyl […] m-chloro-phenylhydrazone (CCCP) and taxol were used as positive controls for mitochondrial function and cytoskeletal stability, respectively; DMSO served as the negative control for this experiment. Cells were fixed by the direct addition of 50 uL formaldehyde in Hank's Balanced Salt Solution (HBSS) to a final concentration of 3.7%. After incubation in the fixation medium for 30 min at room temperature (293-298 K), cells were rinsed twice with HBSS and treated with cell permeabilization buffer (16 uL of 0.5% Triton X-100) for 10 min at room temperature (293-298 K) before labeling. For mitochondrial membrane potential and mitochondrial measurements, pre-fixed cells were incubated with 50 uL of MitoTracker Red CMXRos (Invitrogen) at a concentration of 250 nM for 30 min before fixation. In the remaining cases, post-fixed cells were labeled by incubation with a multiplexed mixture of primary antibodies in HBSS for 60 min at room temperature (293-298 K) to detect immunoreactivity of c-Jun (1:500), phospho-histone H3 (1:100), phospho-histone H2A.x (1:200), p53 (1:400), alpha-tubulin (1:200) and Hoechst 33342 (2 ug/mL). Cells were labeled for multiplexed imaging on two separate plates: a) Hoechst 33342, MitoTracker Red, phospho-histone H3, and alpha-tubulin, and b) Hoechst 33342, phospho-histone H2A.x, and c-Jun. A final rinse with HBSS (50 uL) was performed before analysis. The primary and secondary antibodies for the proteins were phospho-histone H3 (rabbit anti-phospho-histone H3 and FITC-donkey anti-rabbit IgG), phospho-histone H2A.x (mouse anti-phospho-histone H2A.x and FITC-donkey anti-mouse IgG), c-Jun (rabbit anti-phospho-c-Jun and Cy3-donkey anti-rabbit IgG), p53 (sheep anti-p53 and Cy5-donkey anti-sheep IgG), alpha-tubulin (mouse anti-alpha-tubulin and Cy5-donkey anti-mouse IgG). These antibodies are available as the CellCiphr HepG2 assay kit (Millipore).Digital images of each well were captured using a Cellomics ArrayScan VTI (Thermo Scientific Cellomics) (0.8 NA objective, 0.63x optical coupler, and XF-93 filter set) at 20x magnification. The images were acquired using the autofocus feature of the ArrayScan instrument, which entails the following steps. First, the camera focuses on channel 1 (Hoechst 33342), where nuclei are identified. Second, a Z offset of 1 um is used for capturing mitochondria (MitoTracker Red). […]
Compound,outcome,AC50
O=C(c1ccccc1)C1CCCCC1,inactive,
CSC(=O)c1cccc2nnsc12,inactive,
C[C@]12C[C@H](O)[C@H]3[C@@H](CCC4=CC(=O)CC[C@@]43C)[C@@H]1CC[C@@H]2C(=O)CO,,86.1 µM (active)
CCOC(=O)c1ccc(O)cc1,inactive,
CCOC(=O)NCCOc1ccc(Oc2ccccc2)cc1,inactive,
O=C(Nc1ccc([N+](=O)[O-])cc1Cl)c1cc(Cl)ccc1O,,0.238 µM (active)
CC(=O)S[C@@H]1CC2=CC(=O)CC[C@]2(C)[C@H]2CC[C@@]3(C)[C@@H](CC[C@@]34CCC(=O)O4)[C@H]12,,53.6 µM (active)
CCCCC(CC)CN1C(=O)C2C3C=CC(C3)C2C1=O (stereo not given),inactive,
CC(C)CCCCCCc1ccc(O)cc1,,30.9 µM (active)
CC(C)(c1ccc(O)cc1)c1ccc(O)cc1,inactive,
COC(=O)c1ccccc1S(=O)(=O)NC(=O)Nc1nc(OC(F)F)cc(OC(F)F)n1,inactive,
COC(=O)c1c(Cl)nn(C)c1S(=O)(=O)NC(=O)Nc1nc(OC)cc(OC)n1,inactive,
COc1c(Cl)ccc(Cl)c1C(=O)O,inactive,
CCOC(=O)[C@H](C)Oc1ccc(Oc2nc3ccc(Cl)cc3o2)cc1,inactive,
CCCCCOC(=O)COc1cc(N2C(=O)C3=C(CCCC3)C2=O)c(F)cc1Cl,inactive,
S=C(S)NCCNC(=S)S.[Mn+2].[S-]C([S-])=NCCN=C([S-])[S-].[Zn+2],inactive,51.9 µM (active) [middle of 5 runs]
N#CSCSc1nc2ccccc2s1,inactive,
CCCN(CCC)c1c([N+](=O)[O-])cc(C(F)(F)F)c(N)c1[N+](=O)[O-],inactive,
CCCCOC(=O)C(C)Oc1ccc(Oc2ccc(C(F)(F)F)cn2)cc1 (stereo not given),inactive,
CCCCOC(=O)[C@@H](C)Oc1ccc(Oc2ccc(C(F)(F)F)cn2)cc1,inactive,

Compound,outcome,AC50
CCOC(=O)COc1cc(-n2ncc(C(F)(F)F)c(C)c2=O)c(F)cc1Cl,inactive,
N[C@@H](Cc1cc(I)c(Oc2ccc(O)c(I)c2)c(I)c1)C(=O)O,inactive,
CCCN(CCC)C(=O)SCC,inactive,
COC(=O)c1cccc(C)c1S(=O)(=O)NC(=O)Nc1nc(OCC(F)(F)F)nc(N(C)C)n1,inactive,
COCCO,inactive,
CCOC(=O)C(C)Oc1ccc(Oc2cnc3cc(Cl)ccc3n2)cc1 (stereo not given),inactive,
COC(=O)c1ccccc1C(=O)O,inactive,
C=CCOC(Cn1ccnc1)c1ccc(Cl)cc1Cl (stereo not given),,78.5 µM (active)
CN(C)C(=O)Nc1ccc(Cl)c(Cl)c1,inactive,
CCN(CC)C(=O)c1cccc(C)c1,inactive,
CCCOC(=O)c1ccc(C(=O)OCCC)nc1,inactive,
COC(=O)CSc1cc(N=c2sc(=O)n3n2CCCC3)c(F)cc1Cl,inactive,
C#CCOC(=O)[C@@H](C)Oc1ccc(Oc2ncc(Cl)cc2F)cc1,inactive,
CC(=O)[C@H]1CC[C@H]2[C@@H]3CCC4=CC(=O)CC[C@]4(C)[C@H]3CC[C@]12C,,81.6 µM (active)
COC(=O)c1ccc(CNS(C)(=O)=O)cc1S(=O)(=O)NC(=O)Nc1nc(OC)cc(OC)n1,inactive,
CCNc1nc(N)nc(Cl)n1,inactive,
C#C[C@]1(O)CC[C@H]2[C@@H]3CCC4=CC(=O)CC[C@@H]4[C@H]3CC[C@@]21CC,inactive,
CC(C)(C)[C@@H](O)[C@@H](Cc1ccc(Cl)cc1)n1cncn1,inactive,
CCN(Cc1c(F)cccc1Cl)c1c([N+](=O)[O-])cc(C(F)(F)F)cc1[N+](=O)[O-],inactive,
